# Reference: paper PMC5489143, “One ligand, two regulators and three binding sites: How KDPG controls primary carbon metabolism in Pseudomonas”
# Assays:
# Settings in all cases: protein: recombinant; tags: C-terminal His (pET42b), not removed; chain copies: 2; label: captured on SA chip through 20-nt ReDCaT single-stranded 3' overhang of strand 2; dsDNA, one strand shown
# RccR-His [1] = target: T1, RccR-His (Pseudomonas fluorescens SBW25, UniProt A0ACD4XSS6 1-288); assay: SPR (ReDCaT); SPR ReDCaT, 10 mM HEPES pH 7.4, 300 mM NaCl, 3 mM EDTA, 0.05% Tween-20, 25 C; high values mean tight binding
# RccR-His [2] = target: T1, RccR-His; assay: SPR (ReDCaT); KDPG 0 uM; SPR ReDCaT, 10 mM HEPES pH 7.4, 300 mM NaCl, 3 mM EDTA, 0.05% Tween-20, 25 C; high values mean tight binding
# RccR-His [3] = target: T1, RccR-His; assay: SPR (ReDCaT); KDPG 1 uM; SPR ReDCaT, 10 mM HEPES pH 7.4, 300 mM NaCl, 3 mM EDTA, 0.05% Tween-20, 25 C; high values mean tight binding
# RccR-His [4] = target: T1, RccR-His; assay: SPR (ReDCaT); KDPG 10 uM; SPR ReDCaT, 10 mM HEPES pH 7.4, 300 mM NaCl, 3 mM EDTA, 0.05% Tween-20, 25 C; high values mean tight binding
# RccR-His [5] = target: T1, RccR-His; assay: SPR (ReDCaT); KDPG 100 uM; SPR ReDCaT, 10 mM HEPES pH 7.4, 300 mM NaCl, 3 mM EDTA, 0.05% Tween-20, 25 C; high values mean tight binding
sequence,measurement,setting,value
AATGTAGCCCCTTTTTTCAGCCCCTACATG,binding signal,RccR-His [1],6.22 %Rmax
CATGTAGTATGCCCAACCGTGCACTACATA,binding signal,RccR-His [1],55.1 %Rmax
CTTGTAGTATAACTACAAGCTTGCTACATC,binding signal,RccR-His [1],158 %Rmax
same,binding signal,RccR-His [2],161 %Rmax
same,binding signal,RccR-His [3],152 %Rmax
same,binding signal,RccR-His [4],125 %Rmax
same,binding signal,RccR-His [5],105 %Rmax
CGGTAGTAGTGCGCAACTTTCTACTACAAA,binding signal,RccR-His [1],35.9 %Rmax
CTTGTAGTTAATTTTTCGTCACCCGTCATA,binding signal,RccR-His [1],8.34 %Rmax
ATGTAGGGTCCGCCGAAGACCACTACCT,binding signal,RccR-His [1],3.18 %Rmax
TATGTAGTGAGCAAAAATAATCACTACATA,binding signal,RccR-His [1],59.1 %Rmax
GATGTAGTGCTTGAAAAAAAGCACTACAAA,binding signal,RccR-His [1],82.8 %Rmax
same,binding signal,RccR-His [2],67.2 %Rmax
same,binding signal,RccR-His [3],104 %Rmax
same,binding signal,RccR-His [4],119 %Rmax
same,binding signal,RccR-His [5],121 %Rmax
CTTGTGTAGTTTTACTACTCGTATATACAT,binding signal,RccR-His [1],126 %Rmax
same,binding signal,RccR-His [2],121 %Rmax
same,binding signal,RccR-His [3],116 %Rmax
same,binding signal,RccR-His [4],86.8 %Rmax
same,binding signal,RccR-His [5],29.9 %Rmax
